# In PubChem BioAssay (Tox21):
# A number with no mark means an inactive call. Active and inactive are the calls of the source. Calls come from the whole dose curve; as a rule, active = well fitted curve in the direction sought with a large enough effect in the repeat runs; inconclusive = weak or mixed curves; inactive = flat fitted curve, though single readings scatter. Positions of bridges follow the written chain, without caps; N, C: chain ends. Non-standard residues stand in square brackets, D forms with d. Residues, ends and D or L forms follow the SMILES beside them. *: point of attachment. X1 = CC[C@@H](C)[C@@H](N)C1=N[C@H](C(=O)*)CS1; d(aIle) = CC[C@H](C)[C@@H](N)C(=O)O; dOrn = NCCC[C@@H](N)C(=O)O
# Experiment: qHTS assay to test for compound auto fluorescence at 460 nm (blue) in HepG2 cell free culture (AID 720685)
# Conditions: Cell-free culture medium, blue autofluorescence 405/460 nm; series mostly up to 46 µM; fluorescence, % of fluorescent control: at the top concentration
# Procedure, shortened: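 Cell-free plates of MEM plus 10% FBS received 23 nL compound or DMSO vehicle; blue-channel (405/460 nm) intensity scored against triamterene as reference fluorophore.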
# % is set by controls: 0 for no effect and ±100 for the full control effect; potency is the fitted concentration of half-maximal effect; tags give direction and shape of the fitted curve or compound fluorescence and quenching.
Compound,"fluorescence, % of fluorescent control",Potency
CN1[C@@H](CC(=O)c2ccccc2)CCC[C@H]1C[C@H](O)c1ccccc1,0.0455%,–
CCN1CCCC1CNC(=O)c1cc(S(=O)(=O)CC)ccc1OC (stereo not drawn),–,inactive
Nc1nc(NC2CC2)c2ncn([C@@H]3C=C[C@@H](CO)C3)c2n1,0.0428%,–
Cc1cc(N)c2ccccc2[n+]1CCCCCCCCCC[n+]1c(C)cc(N)c2ccccc21,0.0589% [at 18.6 µM],–
CC[C@@H](C)[C@H](N)C(=O)O,0.152%,–
CCCCCCCCCCCCN1CCCC1=O,-0.2% [at 91.3 µM],–
CC12CCC(C[N+](C)(CCC[N+](C)(C)C)C1)C2(C)C (stereo not drawn),0.0009%,–
CC(C)(COP(=O)(O)OP(=O)(O)OC[C@H]1O[C@@H](n2cnc3c(N)ncnc32)[C@H](O)[C@@H]1OP(=O)(O)O)C(O)C(=O)NCCC(=O)NCCS (stereo partly drawn),-0.0738%,–
O=C1c2ccccc2-c2n[nH]c3cccc1c23,–,12.6 µM [fluorescent] (active)
CO[C@H](C(=O)[C@@H](O)[C@@H](C)O)C1Cc2cc3cc(O[C@H]4C[C@@H](O[C@H]5C[C@@H](O)[C@H](O)[C@@H](C)O5)[C@@H](O)[C@@H](C)O4)c(C)c(O)c3c(O)c2C(=O)[C@H]1O[C@H]1C[C@@H](O[C@H]2C[C@@H](O[C@H]3C[C@](C)(O)[C@H](O)[C@@H](C)O3)[C@H](O)[C@@H](C)O2)[C@H](O)[C@@H](C)O1 (stereo partly drawn),–,inactive
CCOC(=O)Cc1ccc(-c2ccccc2)cc1,0.125%,–
CC(=O)O[C@H]1C[C@@H]2CC[C@@H]3[C@H](CC[C@@]4(C)[C@H]3C[C@H]([N+]3(C)CCCCC3)[C@@H]4OC(C)=O)[C@@]2(C)C[C@@H]1[N+]1(C)CCCCC1,-0.0998%,–
CS(=O)(=O)c1ccc([C@@H](CC2CCCC2)C(=O)Nc2cnccn2)cc1Cl,-0.0363% [at 91.3 µM],–
O=C1c2c(O)cccc2[C@H]([C@@H]2O[C@H](CO)[C@@H](O)[C@H](O)[C@H]2O)c2cc(CO)cc(O)c21,–,inactive
CC1CCCCN1CCCOC(=O)c1ccccc1 (stereo not drawn),-0.0028%,–
O=C(O)CCCC/C=C(\c1ccccc1)c1cccnc1,-0.0059%,–

Compound,"fluorescence, % of fluorescent control",Potency
CC[C@@H](C)[C@@H](N)C1=N[C@H](C(=O)N[C@@H](CC(C)C)C(=O)N[C@@H](CCC(=O)O)C(=O)N[C@@H](C(=O)N[C@@H]2CCCCNC(=O)[C@@H](CC(N)=O)NC(=O)[C@@H](CC(=O)O)NC(=O)[C@@H](Cc3cnc[nH]3)NC(=O)[C@@H](Cc3ccccc3)NC(=O)[C@@H]([C@H](C)CC)NC(=O)[C@@H](CCCN)NC2=O)[C@@H](C)CC)CS1 (X1-LE[d(aIle)][dK][dOrn][dI][dF][dH][dD][dN]; lactam 4-C),–,inactive
CO[C@H]1C[C@@H]2CC[C@@H](C)[C@@](O)(O2)C(=O)C(=O)N2CCCC[C@H]2C(=O)O[C@H]([C@H](C)C[C@@H]2CC[C@@H](O)[C@H](OC)C2)CC(=O)[C@H](C)C=C(C)[C@@H](O)[C@@H](OC)C(=O)[C@H](C)C[C@H](C)/C=C/C=CC=C1C,–,inactive
CC(=O)[C@]1(O)Cc2c(O)c3c(c(O)c2[C@@H](O[C@H]2C[C@H](N)[C@H](O)[C@H](C)O2)C1)C(=O)c1ccccc1C3=O,-0.217%,–
N=C(N)n1cccn1,-0.0346%,–
C=CC[N+]1([C@H]2C[C@H]3[C@@H]4CC[C@H]5C[C@H](O)[C@@H](N6CCOCC6)C[C@]5(C)[C@H]4CC[C@]3(C)[C@H]2OC(C)=O)CCCC1,-0.152%,–
C=CC1=C(C(=O)O)N2C(=O)[C@@H](NC(=O)/C(=N\O)c3csc(N)n3)[C@H]2SC1 (stereo in doubt),–,inactive
CC(=O)N[C@@H](C=O)[C@H](O)[C@H](O)[C@@H](O)CO,–,inactive
CNCC(=O)N[C@@H](CCCN=C(N)N)C(=O)N[C@H](C(=O)N[C@@H](Cc1ccc(O)cc1)C(=O)N[C@H](C(=O)N[C@@H](Cc1cnc[nH]1)C(=O)N1CCC[C@H]1C(=O)N[C@@H](C)C(=O)O)C(C)C)C(C)C,-0.0856%,–
CCCOC(=O)c1ccccc1O,-0.0374%,–
CC(C)(S)C(=O)N[C@@H](CS)C(=O)O,–,inactive
CCCCCCCC/C=C\CCCCCCCC(=O)N(CCO)CCO,-0.0322% [at 91.3 µM],–
Oc1ccc(Cl)cc1C1CCCC1,-0.027% [at 91.3 µM],–
O=C(O)/C=C/C(=O)Nc1ccc(S(=O)(=O)Nc2nccs2)cc1,-0.0002%,–
Nc1ccc(N)c([N+](=O)[O-])c1,-0.468% [at 91.3 µM],–
N#Cc1c(N(CC(=O)O)CC(=O)O)sc(C(=O)O)c1CC(=O)O,-0.01%,–
N[C@@H](Cc1ccc(O)c(O)c1)C(=O)O,0.865%,–

# Experiment: qHTS assay to test for compound auto fluorescence at 535 nm (green) in HepG2 cell free culture (AID 720686)
# Conditions: Cell-free medium, green autofluorescence 485/535 nm; series mostly up to 46 µM; fluorescence, % of fluorescein control: at the top concentration
Compound,"fluorescence, % of fluorescein control",Potency
CN1[C@@H](CC(=O)c2ccccc2)CCC[C@H]1C[C@H](O)c1ccccc1,0.026%,–
Nc1nc(NC2CC2)c2ncn([C@@H]3C=C[C@@H](CO)C3)c2n1,0%,–
CCCCCCCCCCCCN1CCCC1=O,0.101% [at 91.3 µM],–
CC1(C)C[C@@H]1C(=O)N/C(=C\CCCCSC[C@H](N)C(=O)O)C(=O)O,–,inactive
CC12CCC(C[N+](C)(CCC[N+](C)(C)C)C1)C2(C)C (stereo not drawn),0.112%,–
CC(C)(COP(=O)(O)OP(=O)(O)OC[C@H]1O[C@@H](n2cnc3c(N)ncnc32)[C@H](O)[C@@H]1OP(=O)(O)O)C(O)C(=O)NCCC(=O)NCCS (stereo partly drawn),-0.102%,–
O=C1c2ccccc2-c2n[nH]c3cccc1c23,0.65%,–
CO[C@H](C(=O)[C@@H](O)[C@@H](C)O)C1Cc2cc3cc(O[C@H]4C[C@@H](O[C@H]5C[C@@H](O)[C@H](O)[C@@H](C)O5)[C@@H](O)[C@@H](C)O4)c(C)c(O)c3c(O)c2C(=O)[C@H]1O[C@H]1C[C@@H](O[C@H]2C[C@@H](O[C@H]3C[C@](C)(O)[C@H](O)[C@@H](C)O3)[C@H](O)[C@@H](C)O2)[C@H](O)[C@@H](C)O1 (stereo partly drawn),–,inactive
CCOC(=O)Cc1ccc(-c2ccccc2)cc1,-0.0044%,–
CC(=O)O[C@H]1C[C@@H]2CC[C@@H]3[C@H](CC[C@@]4(C)[C@H]3C[C@H]([N+]3(C)CCCCC3)[C@@H]4OC(C)=O)[C@@]2(C)C[C@@H]1[N+]1(C)CCCCC1,-0.0828%,–
CS(=O)(=O)c1ccc([C@@H](CC2CCCC2)C(=O)Nc2cnccn2)cc1Cl,-0.0184% [at 91.3 µM],–
CC1CCCCN1CCCOC(=O)c1ccccc1 (stereo not drawn),0.0282%,–
O=C(O)CCCC/C=C(\c1ccccc1)c1cccnc1,-0.0339%,–
NC(=S)NS(=O)(=O)c1ccc(N)cc1,0.0253%,–
CO[C@H]1C[C@@H]2CC[C@@H](C)[C@@](O)(O2)C(=O)C(=O)N2CCCC[C@H]2C(=O)O[C@H]([C@H](C)C[C@@H]2CC[C@@H](O)[C@H](OC)C2)CC(=O)[C@H](C)C=C(C)[C@@H](O)[C@@H](OC)C(=O)[C@H](C)C[C@H](C)/C=C/C=CC=C1C,–,inactive
CC(=O)[C@]1(O)Cc2c(O)c3c(c(O)c2[C@@H](O[C@H]2C[C@H](N)[C@H](O)[C@H](C)O2)C1)C(=O)c1ccccc1C3=O,–,14.1 µM [fluorescent] (active)

Compound,"fluorescence, % of fluorescein control",Potency
N=C(N)n1cccn1,0.0017%,–
C=CC[N+]1([C@H]2C[C@H]3[C@@H]4CC[C@H]5C[C@H](O)[C@@H](N6CCOCC6)C[C@]5(C)[C@H]4CC[C@]3(C)[C@H]2OC(C)=O)CCCC1,-0.115%,–
CCc1ncnc2cc(OC)c(OC)cc12,-0.0469%,–
C=CC1=C(C(=O)O)N2C(=O)[C@@H](NC(=O)/C(=N\O)c3csc(N)n3)[C@H]2SC1 (stereo in doubt),–,inactive
CC(=O)N[C@@H](C=O)[C@H](O)[C@H](O)[C@@H](O)CO,–,inactive
CNCC(=O)N[C@@H](CCCN=C(N)N)C(=O)N[C@H](C(=O)N[C@@H](Cc1ccc(O)cc1)C(=O)N[C@H](C(=O)N[C@@H](Cc1cnc[nH]1)C(=O)N1CCC[C@H]1C(=O)N[C@@H](C)C(=O)O)C(C)C)C(C)C,0.0097%,–
CCCOC(=O)c1ccccc1O,0.0287%,–
CC(C)(S)C(=O)N[C@@H](CS)C(=O)O,–,inactive
CCCCCCCC/C=C\CCCCCCCC(=O)N(CCO)CCO,-0.0137% [at 91.3 µM],–
Oc1ccc(Cl)cc1C1CCCC1,0.0037% [at 91.3 µM],–
O=C(O)/C=C/C(=O)Nc1ccc(S(=O)(=O)Nc2nccs2)cc1,0.0268%,–
Nc1ccc(N)c([N+](=O)[O-])c1,-0.385% [at 91.3 µM],–
N#Cc1c(N(CC(=O)O)CC(=O)O)sc(C(=O)O)c1CC(=O)O,0.0978%,–
N[C@@H](Cc1ccc(O)c(O)c1)C(=O)O,-0.0196%,–
CC(C)c1ccc2sc3ccccc3c(=O)c2c1,-0.0144% [at 91.3 µM],–
